Screening data (PubChem)
ADAM10 inh: human ADAM10 inhibitors, primary screen, biochemical, QFRET, HTS; Disintegrin and metalloproteinase domain-containing protein 10 (Homo sapiens), O14672; recombinant ADAM10, EDANS/DABCYL FRET peptide cleavage, 3 h; inhibition, % at 7 µM; 370,000 tested, 0.62% active; AID 720582, 2013;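 active = inhibition above a per-campaign cutoff equal to the mean of compounds falling between control-based bounds plus 3 SD, cut at about 20% in these data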;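 also: 0% = DMSO wells while the 100% control is not disclosed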
ADAM17 inh: ADAM17 inhibitors, primary screen, biochemical, QFRET; Disintegrin and metalloproteinase domain-containing protein 17 (Homo sapiens), P78536; recombinant ADAM17, EDANS/DABCYL FRET peptide cleavage; inhibition, % at 6.95 µM; 370,000 tested, 0.83% active; AID 720648, 2013;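 active = inhibition above the mean of compounds lying between control limits plus 3 SD, set per campaign, cut at about 8.5% in these data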;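 also: 0% = DMSO-only wells as the low control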
proKLK7 act: proKLK7 zymogen activators, primary screen, biochemical, fluorescence intensity; Kallikrein-7 (Homo sapiens), P49862; purified proKLK7, EDANS-DABCYL substrate fluorescence; 100% is mature enzyme control, 0% vehicle; activation, % at 7 µM; 370,000 tested, 0.9% active; AID 652039, 2013;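 active = activation above the mean of all tested compounds plus 3 SD, computed per campaign excluding outliers beyond control limits, cut at about 13% in these data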
Target sequence (P49862 whole entry, looked up): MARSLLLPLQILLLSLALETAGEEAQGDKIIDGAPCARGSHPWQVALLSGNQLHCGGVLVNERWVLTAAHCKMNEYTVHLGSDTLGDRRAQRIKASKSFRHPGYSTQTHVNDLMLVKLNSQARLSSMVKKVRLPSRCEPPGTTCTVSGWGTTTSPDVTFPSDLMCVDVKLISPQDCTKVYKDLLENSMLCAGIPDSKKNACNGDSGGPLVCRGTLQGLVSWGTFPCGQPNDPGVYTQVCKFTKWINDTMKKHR
NR3A LBD binder: binders of NR3A ligand-binding domain, primary screen, biophysical, differential scanning fluorimetry, uHTS. Glutamate receptor ionotropic, NMDA 3A (GRIN3A) ligand-binding domain. NR3A LBD differential scanning fluorimetry, Tm shift; 0% = protein alone, 100% = glycine-bound protein. Tm shift relative to glycine control, % at 25 µM. 340,000 tested, 2.5% active;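 active = melting temperature shift of at least 10% of the positive control shift, at one fixed dose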
FAS TE block: FAS thioesterase domain inhibitors, primary screen, biochemical, fluorescence intensity, uHTS; recombinant FAS-TE, OMFH fluorogenic substrate, fluorescence endpoint; inhibition, % at 15 µM; 360,000 tested, 0.67% active; AID 602261, 2012;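 active = compounds whose normalised, plate-corrected inhibition of enzyme fluorescence in the single-dose primary screen is 50% or more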;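 also: 0% = DMSO with enzyme and 100% = substrate without enzyme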
FAS-TE conf: FAS thioesterase domain inhibitors, confirmation, biochemical, fluorescence intensity, single concentration | shares compounds with FAS TE block | recombinant FAS-TE, OMFH fluorogenic substrate | inhibition, % at 15 µM | 2,300 tested, 45% active | AID 624325, 2012;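 active = compounds inhibiting the enzyme by at least 50% at 15 µM in any one of the replicates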;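 also: 0% = enzyme with DMSO only and 100% = wells lacking enzyme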
Numbers without * were called inactive. Sampled rows, rich in hits. Any-hit rate of the full collection: about 4.6%.

Results for Cc1ccc2nc3n(c(=O)c2c1)-c1cc2ccccc2cc1C(=O)NC3Cc1ccccc1 (stereo unspecified) ?
ADAM10 inh: 10; ADAM17 inh: 3; proKLK7 act: -4; FAS TE block: 91*; FAS-TE conf: 2

How did CS(=O)(=O)N1CCc2cc(-c3csc(NC(=O)Cc4ccccc4)n3)ccc21 do in these assays?
ADAM10 inh: 10; ADAM17 inh: 8; proKLK7 act: 0; NR3A LBD binder: -14; FAS TE block: 64*; FAS-TE conf: 58*

How did CCn1c(Cc2cccs2)nnc1SCC(=O)Nc1ccc(Cl)cc1C do in these assays?
ADAM10 inh: -4; ADAM17 inh: 2; proKLK7 act: 0

What do the screens show for `Nc1[nH]c2ccccc2c1C(=O)NC1CC1`?
ADAM10 inh: -11; ADAM17 inh: -5; proKLK7 act: 0

What do the screens show for `O=C(c1cc(Cl)cc(Cl)c1)N1CC[C@H]2[C@H](CCCN2Cc2ccc(F)cc2)C1`?
ADAM10 inh: 0; ADAM17 inh: inactive; proKLK7 act: 0

How did Oc1ccc(NC(=S)Nc2ccc(O)cc2)cc1 do in these assays?
ADAM10 inh: -3; ADAM17 inh: -2; proKLK7 act: 0; NR3A LBD binder: -3; FAS TE block: -2

What do the screens show for `Cc1cc(Cl)ccc1OC(C)C(=O)Nc1ccc([N+](=O)[O-])cn1` (stereo unspecified)?
ADAM10 inh: 7; ADAM17 inh: 1; proKLK7 act: 0; NR3A LBD binder: -2; FAS TE block: 52*; FAS-TE conf: 22

What do the screens show for `C[C@H](O)[C@@H]1C(=O)N2CCc3c([nH]c4c(-c5ccc6c(c5)OCO6)cccc34)[C@@H]2C[C@@H]1N(C)C(=O)OCc1ccccc1`?
ADAM10 inh: -9; ADAM17 inh: -4; proKLK7 act: 1

Results for Cc1cccn2c(=O)c(/C=C(\C#N)C(=O)NCc3ccco3)c(N3CCCCCC3)nc12 ?
ADAM10 inh: -57; ADAM17 inh: -24; proKLK7 act: 1; NR3A LBD binder: -1; FAS TE block: 53*; FAS-TE conf: 48

Results for COc1ccc(C(=O)OCC(=O)c2c[nH]c3ccccc23)cc1OC ?
ADAM10 inh: -6; ADAM17 inh: -7; proKLK7 act: 0; NR3A LBD binder: 1; FAS TE block: -6

What do the screens show for `O=C(NC1CCCCN(Cc2cccc(C(F)(F)F)c2)C1=O)C1C2CC3CC(C2)CC1C3` (stereo unspecified)?
ADAM10 inh: 3; ADAM17 inh: 3; proKLK7 act: 0

Results for COc1ccccc1NS(=O)(=O)c1cc(NC(=O)C(C)C)ccc1N1CCCCC1 ?
ADAM10 inh: 12; ADAM17 inh: 7; proKLK7 act: -1; NR3A LBD binder: -4; FAS TE block: 32

What do the screens show for `N/C(=N\OC(=O)CCC1CCCC1)c1cccc([N+](=O)[O-])c1`?
ADAM10 inh: -5; ADAM17 inh: -5; proKLK7 act: 0; NR3A LBD binder: 1; FAS TE block: 62*; FAS-TE conf: 66*

How did O=S(=O)(CC1NCCc2ccccc21)NCc1ccc(F)cc1 (stereo unspecified) do in these assays?
ADAM10 inh: -4; ADAM17 inh: -3; proKLK7 act: 0

How did O=C1c2ccccc2S(=O)(=O)c2cc(C(=O)N3CCN(c4c(Cl)cncc4Cl)CC3)ccc21 do in these assays?
ADAM10 inh: -1; ADAM17 inh: -6; proKLK7 act: 0; NR3A LBD binder: -1; FAS TE block: 62*; FAS-TE conf: 21

What do the screens show for `NC(=O)C1CCN(c2ccnc(Cl)n2)CC1`?
ADAM10 inh: 3; ADAM17 inh: 0

Results for COc1cc(OC)c2ccc(=O)oc2c1C(CC(=O)N1CCN(c2ccccc2)CC1)c1ccc2c(c1)OCO2 (stereo unspecified) ?
ADAM10 inh: 0; ADAM17 inh: 1; proKLK7 act: -1; NR3A LBD binder: -1; FAS TE block: 51*; FAS-TE conf: 25

Results for Cc1cccn2c(=O)c3cc(C(=O)N4COCC4(C)C)n(Cc4ccccc4)c3nc12 ?
ADAM10 inh: -102; ADAM17 inh: -40; proKLK7 act: -5; NR3A LBD binder: -1; FAS TE block: 0

Results for O=C(O)c1ccc(N/N=C/c2ccc(-c3ccc(Cl)cc3Cl)o2)cc1 ?
ADAM10 inh: -16; ADAM17 inh: -8; proKLK7 act: -1; NR3A LBD binder: 3; FAS TE block: 75*; FAS-TE conf: 78*

What do the screens show for `COc1ccc2c(c1)C(=O)N1[C@H]3c4cc(OC)ccc4OC[C@@H]3[C@H](c3ccccc3)[C@]1(C)C(=O)N2`?
ADAM10 inh: 16; ADAM17 inh: 7; proKLK7 act: -5; NR3A LBD binder: -1; FAS TE block: 72*; FAS-TE conf: 28

How did CC(C)(C)c1ccc(/C=N/Nc2ccc(C(=O)O)cc2)cc1 do in these assays?
ADAM10 inh: 1; ADAM17 inh: 0; proKLK7 act: -1; NR3A LBD binder: -5; FAS TE block: 64*; FAS-TE conf: 77*

What do the screens show for `Cc1ccc(S(=O)(=O)Nc2ccccc2C(=O)Nc2nc(-c3ccc(F)cc3)cs2)cc1`?
ADAM10 inh: -226; ADAM17 inh: -137; proKLK7 act: -2; NR3A LBD binder: 31*; FAS TE block: 56*; FAS-TE conf: 58*

What do the screens show for `CN(C1CCCCC1)S(=O)(=O)c1ccc(SCC(=O)C(C)(C)C)nc1`?
ADAM10 inh: -10; ADAM17 inh: -4; proKLK7 act: 1; NR3A LBD binder: 2; FAS TE block: 54*; FAS-TE conf: 40

Results for COC(=O)C1=C(C)N(C)C(=NCc2ccc(OC)cc2)NC1c1ccc(C(F)(F)F)cc1 (stereo unspecified) ?
ADAM10 inh: -10; ADAM17 inh: -3; proKLK7 act: 0

How did CCCOc1ccc(N2C(=O)CC(SC(=N)N3N=C(c4ccccc4)CC3c3ccccc3)C2=O)cc1 (stereo unspecified) do in these assays?
ADAM10 inh: -13; ADAM17 inh: -6; proKLK7 act: 0; NR3A LBD binder: -16; FAS TE block: 69*; FAS-TE conf: 15

What do the screens show for `O=C(N[C@H](Cc1ccccc1)C(=O)N(CCC1=CCCCC1)CC1CC1)[C@H]1O[C@@H](n2ccc(=O)[nH]c2=O)[C@H](O)[C@@H]1O`?
ADAM10 inh: -4; ADAM17 inh: 0; proKLK7 act: 0
